Measurements as given in the supplement of paper PMC11732987, “Enantioselective OTUD7B fragment discovery through chemoproteomics screening and high-throughput optimisation” (Communications Chemistry, 2025).

What was measured:
Assay in all cases: log2 ratio of Biotin-Ahx-Ub-VS probe labelling (fragment/DMSO); higher = less target engagement (more negative = stronger competition), active = hit call of the paper (q ≤ 0.05, log2 ratio ≤ -1)
Details in all cases: compound concentration: 200 uM; treatment time: 3 h
USP34 = USP34 (UniProt Q70CQ2)
Summary of the method: (§1)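 Fragment (200 µM) or vehicle was incubated for 3 h with triplicate HEK293T lysate samples of 495 µg, which were then treated with Biotin-Ahx-Ub-VS at 0.5 µM final for 1 h. Labelled DUBs were enriched on NeutrAvidin, digested with LysC and trypsin, and analysed by diaPASEF LC-MS/MS. Values are average log2 fragment/vehicle ratios from an unpaired t-test on global-median-normalised Spectronaut label-free quantities, using proteins with ≥2 unique peptides.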

USP36 = target: T1, USP36 (UniProt Q9P275)
T1 sequence (whole entry): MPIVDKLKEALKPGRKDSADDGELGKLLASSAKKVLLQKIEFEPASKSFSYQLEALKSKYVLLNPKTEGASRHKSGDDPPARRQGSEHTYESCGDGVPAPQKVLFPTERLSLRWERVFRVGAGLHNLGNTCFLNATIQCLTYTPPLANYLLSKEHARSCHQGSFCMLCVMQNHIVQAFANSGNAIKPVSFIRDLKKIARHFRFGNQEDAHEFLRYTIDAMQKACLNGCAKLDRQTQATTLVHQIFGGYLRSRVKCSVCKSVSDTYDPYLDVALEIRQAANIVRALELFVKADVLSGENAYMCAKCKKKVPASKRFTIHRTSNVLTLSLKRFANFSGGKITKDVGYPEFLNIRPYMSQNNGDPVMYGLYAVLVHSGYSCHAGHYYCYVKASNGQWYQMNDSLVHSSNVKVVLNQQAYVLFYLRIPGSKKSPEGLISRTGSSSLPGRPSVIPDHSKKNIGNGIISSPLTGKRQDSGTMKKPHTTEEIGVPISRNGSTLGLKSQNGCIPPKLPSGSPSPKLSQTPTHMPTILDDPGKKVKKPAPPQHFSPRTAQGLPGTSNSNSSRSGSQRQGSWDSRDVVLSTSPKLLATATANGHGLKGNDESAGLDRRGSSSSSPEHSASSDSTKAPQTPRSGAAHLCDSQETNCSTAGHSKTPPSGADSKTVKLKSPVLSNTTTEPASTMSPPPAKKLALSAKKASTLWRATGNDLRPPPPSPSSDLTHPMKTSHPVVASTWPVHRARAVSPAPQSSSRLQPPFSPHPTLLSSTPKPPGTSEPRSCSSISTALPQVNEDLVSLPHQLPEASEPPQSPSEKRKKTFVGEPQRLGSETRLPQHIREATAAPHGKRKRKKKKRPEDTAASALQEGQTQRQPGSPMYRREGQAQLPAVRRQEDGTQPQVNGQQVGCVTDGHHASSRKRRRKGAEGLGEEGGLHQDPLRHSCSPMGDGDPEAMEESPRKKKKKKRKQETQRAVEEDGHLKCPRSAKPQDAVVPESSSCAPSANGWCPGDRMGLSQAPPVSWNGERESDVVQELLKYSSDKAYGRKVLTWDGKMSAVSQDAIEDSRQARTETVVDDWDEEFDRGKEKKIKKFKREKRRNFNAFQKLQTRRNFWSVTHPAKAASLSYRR
Summary of the method: as §1

USP38 = target: T2, USP38 (UniProt Q8NB14)
T2 sequence (whole entry): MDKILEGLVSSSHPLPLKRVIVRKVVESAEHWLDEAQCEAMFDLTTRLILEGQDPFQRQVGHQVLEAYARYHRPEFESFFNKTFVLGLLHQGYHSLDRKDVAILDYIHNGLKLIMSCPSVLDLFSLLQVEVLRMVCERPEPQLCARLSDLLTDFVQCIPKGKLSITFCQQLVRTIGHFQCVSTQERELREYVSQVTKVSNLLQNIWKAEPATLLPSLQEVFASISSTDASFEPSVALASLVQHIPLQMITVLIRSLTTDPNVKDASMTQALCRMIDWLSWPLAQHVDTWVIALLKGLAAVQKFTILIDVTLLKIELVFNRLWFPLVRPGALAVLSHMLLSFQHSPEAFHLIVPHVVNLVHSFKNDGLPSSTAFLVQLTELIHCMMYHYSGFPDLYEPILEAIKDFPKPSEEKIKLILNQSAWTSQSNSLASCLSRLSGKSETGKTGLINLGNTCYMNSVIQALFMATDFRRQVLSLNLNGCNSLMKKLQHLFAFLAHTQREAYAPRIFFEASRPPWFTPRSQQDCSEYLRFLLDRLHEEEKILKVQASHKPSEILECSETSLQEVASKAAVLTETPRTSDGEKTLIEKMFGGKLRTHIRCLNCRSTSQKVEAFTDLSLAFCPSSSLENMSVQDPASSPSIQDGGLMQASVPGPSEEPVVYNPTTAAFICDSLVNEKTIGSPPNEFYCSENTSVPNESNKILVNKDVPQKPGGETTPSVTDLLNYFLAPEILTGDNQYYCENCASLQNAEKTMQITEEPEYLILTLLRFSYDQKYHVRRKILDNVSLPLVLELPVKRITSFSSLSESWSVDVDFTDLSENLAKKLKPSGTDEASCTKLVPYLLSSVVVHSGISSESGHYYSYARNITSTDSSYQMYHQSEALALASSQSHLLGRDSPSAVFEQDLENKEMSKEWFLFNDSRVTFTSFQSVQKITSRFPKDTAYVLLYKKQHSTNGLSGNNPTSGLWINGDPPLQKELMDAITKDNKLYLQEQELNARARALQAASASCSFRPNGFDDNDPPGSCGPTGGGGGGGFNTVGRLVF
Summary of the method: as §1

USP39 = target: T3, USP39 (UniProt Q53GS9)
T3 sequence (whole entry): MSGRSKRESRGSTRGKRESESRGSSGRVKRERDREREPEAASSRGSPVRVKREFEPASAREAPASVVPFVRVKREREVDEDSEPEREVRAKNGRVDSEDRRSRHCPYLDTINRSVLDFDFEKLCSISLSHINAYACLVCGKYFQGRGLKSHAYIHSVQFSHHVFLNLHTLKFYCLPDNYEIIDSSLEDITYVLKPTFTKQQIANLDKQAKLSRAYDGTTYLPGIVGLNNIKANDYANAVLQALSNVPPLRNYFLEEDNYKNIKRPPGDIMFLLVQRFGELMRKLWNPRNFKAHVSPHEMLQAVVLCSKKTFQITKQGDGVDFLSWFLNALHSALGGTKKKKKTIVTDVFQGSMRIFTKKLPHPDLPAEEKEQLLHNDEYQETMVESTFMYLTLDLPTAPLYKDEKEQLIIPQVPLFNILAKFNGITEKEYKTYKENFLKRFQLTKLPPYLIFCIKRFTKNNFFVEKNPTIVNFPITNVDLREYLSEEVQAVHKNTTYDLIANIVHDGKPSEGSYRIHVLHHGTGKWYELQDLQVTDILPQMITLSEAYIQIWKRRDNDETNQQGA
Summary of the method: as §1

USP4 = target: T4, USP4 (UniProt Q13107)
T4 sequence (whole entry): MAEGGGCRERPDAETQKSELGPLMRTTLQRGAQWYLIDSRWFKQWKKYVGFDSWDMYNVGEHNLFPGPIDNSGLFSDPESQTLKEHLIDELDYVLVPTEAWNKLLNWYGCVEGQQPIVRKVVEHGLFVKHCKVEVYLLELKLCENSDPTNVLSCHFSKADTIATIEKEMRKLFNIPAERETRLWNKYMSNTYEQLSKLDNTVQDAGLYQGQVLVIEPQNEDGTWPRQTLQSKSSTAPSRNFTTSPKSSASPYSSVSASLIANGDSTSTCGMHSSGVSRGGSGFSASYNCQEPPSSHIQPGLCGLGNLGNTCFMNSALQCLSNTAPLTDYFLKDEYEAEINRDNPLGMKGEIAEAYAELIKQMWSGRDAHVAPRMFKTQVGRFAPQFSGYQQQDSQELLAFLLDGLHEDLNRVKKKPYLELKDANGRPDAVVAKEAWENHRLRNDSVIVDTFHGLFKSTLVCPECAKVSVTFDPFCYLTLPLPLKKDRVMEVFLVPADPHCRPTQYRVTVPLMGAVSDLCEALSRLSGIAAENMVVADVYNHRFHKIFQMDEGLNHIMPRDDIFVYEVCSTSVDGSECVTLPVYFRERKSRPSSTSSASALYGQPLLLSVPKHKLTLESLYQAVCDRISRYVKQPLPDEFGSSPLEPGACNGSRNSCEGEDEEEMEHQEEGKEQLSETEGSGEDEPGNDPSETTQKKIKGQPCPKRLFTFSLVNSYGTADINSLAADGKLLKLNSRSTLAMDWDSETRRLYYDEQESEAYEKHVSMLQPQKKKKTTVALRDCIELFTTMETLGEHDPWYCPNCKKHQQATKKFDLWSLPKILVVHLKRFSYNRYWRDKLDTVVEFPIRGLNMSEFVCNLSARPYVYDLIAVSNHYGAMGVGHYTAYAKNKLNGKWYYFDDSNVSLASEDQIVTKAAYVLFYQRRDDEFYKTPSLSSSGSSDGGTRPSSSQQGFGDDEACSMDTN
Summary of the method: as §1

Measured: log2 ratio of Biotin-Ahx-Ub-VS probe labelling

USP34, sequence (Q70CQ2 whole entry, the tested form may be a part): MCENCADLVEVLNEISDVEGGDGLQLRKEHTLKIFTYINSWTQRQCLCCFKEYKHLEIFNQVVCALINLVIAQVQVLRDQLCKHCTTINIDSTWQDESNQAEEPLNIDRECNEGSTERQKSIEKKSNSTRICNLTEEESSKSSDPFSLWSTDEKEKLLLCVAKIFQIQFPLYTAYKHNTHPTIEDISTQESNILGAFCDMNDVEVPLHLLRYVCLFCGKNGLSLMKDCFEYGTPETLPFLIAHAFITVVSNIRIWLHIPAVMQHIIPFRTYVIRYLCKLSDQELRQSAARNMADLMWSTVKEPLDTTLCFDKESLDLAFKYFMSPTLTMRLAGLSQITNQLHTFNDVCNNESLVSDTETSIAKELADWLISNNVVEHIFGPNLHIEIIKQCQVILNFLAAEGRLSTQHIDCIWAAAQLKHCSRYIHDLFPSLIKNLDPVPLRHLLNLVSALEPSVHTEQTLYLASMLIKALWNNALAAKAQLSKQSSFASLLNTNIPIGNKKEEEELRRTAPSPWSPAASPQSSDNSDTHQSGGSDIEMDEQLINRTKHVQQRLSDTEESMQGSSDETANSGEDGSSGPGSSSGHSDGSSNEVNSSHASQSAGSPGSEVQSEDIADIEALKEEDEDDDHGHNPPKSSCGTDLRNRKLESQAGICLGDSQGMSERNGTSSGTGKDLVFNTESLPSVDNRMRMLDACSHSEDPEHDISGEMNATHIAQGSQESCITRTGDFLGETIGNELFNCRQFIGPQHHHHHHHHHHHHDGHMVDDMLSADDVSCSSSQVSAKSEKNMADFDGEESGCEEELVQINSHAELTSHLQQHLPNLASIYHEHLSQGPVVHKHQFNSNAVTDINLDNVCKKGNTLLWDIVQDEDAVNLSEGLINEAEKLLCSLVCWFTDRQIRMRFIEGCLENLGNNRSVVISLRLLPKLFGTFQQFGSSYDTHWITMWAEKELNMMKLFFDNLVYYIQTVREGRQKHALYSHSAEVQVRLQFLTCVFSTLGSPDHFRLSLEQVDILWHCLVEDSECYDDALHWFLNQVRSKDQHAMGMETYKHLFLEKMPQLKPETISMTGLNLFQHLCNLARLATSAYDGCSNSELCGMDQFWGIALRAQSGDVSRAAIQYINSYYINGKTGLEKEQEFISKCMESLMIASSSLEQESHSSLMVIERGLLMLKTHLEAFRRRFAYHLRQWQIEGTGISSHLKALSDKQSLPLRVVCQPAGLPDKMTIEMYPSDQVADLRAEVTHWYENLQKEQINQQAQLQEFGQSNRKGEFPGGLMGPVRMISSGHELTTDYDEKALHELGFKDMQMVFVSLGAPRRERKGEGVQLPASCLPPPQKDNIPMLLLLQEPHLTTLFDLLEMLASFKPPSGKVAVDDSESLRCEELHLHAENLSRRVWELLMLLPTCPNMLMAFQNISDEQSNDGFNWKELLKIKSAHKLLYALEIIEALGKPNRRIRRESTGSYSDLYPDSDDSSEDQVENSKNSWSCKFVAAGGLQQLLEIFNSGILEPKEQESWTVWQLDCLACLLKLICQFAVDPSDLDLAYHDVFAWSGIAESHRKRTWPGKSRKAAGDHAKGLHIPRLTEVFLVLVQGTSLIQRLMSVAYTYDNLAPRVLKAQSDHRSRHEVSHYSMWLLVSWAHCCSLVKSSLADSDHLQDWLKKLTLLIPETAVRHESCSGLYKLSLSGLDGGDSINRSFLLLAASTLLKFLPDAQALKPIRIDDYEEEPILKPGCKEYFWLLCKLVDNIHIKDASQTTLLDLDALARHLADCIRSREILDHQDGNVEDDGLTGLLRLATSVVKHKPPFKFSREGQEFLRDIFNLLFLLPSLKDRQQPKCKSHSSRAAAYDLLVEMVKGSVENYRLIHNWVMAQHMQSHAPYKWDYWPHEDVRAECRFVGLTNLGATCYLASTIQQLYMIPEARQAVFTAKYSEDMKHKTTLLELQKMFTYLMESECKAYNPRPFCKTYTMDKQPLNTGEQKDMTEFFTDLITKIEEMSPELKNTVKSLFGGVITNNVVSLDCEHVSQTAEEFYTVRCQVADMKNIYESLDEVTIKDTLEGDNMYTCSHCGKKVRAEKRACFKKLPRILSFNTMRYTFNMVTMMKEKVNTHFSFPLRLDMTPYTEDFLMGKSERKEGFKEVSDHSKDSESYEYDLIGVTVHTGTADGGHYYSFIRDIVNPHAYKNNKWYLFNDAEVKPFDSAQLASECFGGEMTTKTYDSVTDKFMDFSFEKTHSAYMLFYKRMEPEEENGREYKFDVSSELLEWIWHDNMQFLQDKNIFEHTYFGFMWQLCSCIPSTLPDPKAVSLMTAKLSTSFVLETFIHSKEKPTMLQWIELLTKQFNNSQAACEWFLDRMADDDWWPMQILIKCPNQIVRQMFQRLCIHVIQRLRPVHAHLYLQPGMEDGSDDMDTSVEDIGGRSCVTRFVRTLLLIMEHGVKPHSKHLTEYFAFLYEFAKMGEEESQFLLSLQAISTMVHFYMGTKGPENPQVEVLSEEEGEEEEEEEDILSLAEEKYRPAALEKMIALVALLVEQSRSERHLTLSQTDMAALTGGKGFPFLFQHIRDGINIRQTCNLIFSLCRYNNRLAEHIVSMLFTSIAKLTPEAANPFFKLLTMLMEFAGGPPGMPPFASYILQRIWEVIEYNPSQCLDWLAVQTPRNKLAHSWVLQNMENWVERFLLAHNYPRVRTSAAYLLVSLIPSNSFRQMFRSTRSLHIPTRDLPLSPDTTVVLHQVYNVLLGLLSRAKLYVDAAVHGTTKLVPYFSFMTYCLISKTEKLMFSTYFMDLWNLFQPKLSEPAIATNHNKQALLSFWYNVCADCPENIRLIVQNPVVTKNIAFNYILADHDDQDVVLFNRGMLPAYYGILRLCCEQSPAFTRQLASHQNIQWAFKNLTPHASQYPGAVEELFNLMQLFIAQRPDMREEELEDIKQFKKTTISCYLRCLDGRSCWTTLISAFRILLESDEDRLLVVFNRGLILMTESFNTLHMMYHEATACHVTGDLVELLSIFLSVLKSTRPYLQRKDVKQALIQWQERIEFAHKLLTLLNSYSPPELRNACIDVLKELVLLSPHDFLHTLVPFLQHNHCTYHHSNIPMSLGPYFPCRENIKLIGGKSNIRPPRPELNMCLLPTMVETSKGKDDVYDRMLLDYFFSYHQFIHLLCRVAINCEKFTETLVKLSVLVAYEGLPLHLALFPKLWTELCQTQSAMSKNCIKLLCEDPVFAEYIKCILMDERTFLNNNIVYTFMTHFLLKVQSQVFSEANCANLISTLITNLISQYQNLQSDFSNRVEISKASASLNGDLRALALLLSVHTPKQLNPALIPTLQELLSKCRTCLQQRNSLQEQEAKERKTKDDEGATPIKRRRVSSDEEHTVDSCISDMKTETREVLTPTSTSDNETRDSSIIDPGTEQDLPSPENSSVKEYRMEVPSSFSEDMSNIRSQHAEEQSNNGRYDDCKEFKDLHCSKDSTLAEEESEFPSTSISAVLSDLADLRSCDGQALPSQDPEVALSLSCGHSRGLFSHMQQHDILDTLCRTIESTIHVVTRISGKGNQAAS

O=C(CCl)N1CCC(O)(Cc2ccc(F)cc2)C1 (stereo not given)
inactive: USP34 -0.0775 | USP36 0.229 | USP38 0.29 | USP39 0.427 | USP4 -0.138
